Screening data from PubChem.
Jurkat NFkB inh – inhibitors of induced NF-kB luciferase reporter, primary screen, TCR NF-kB activation inhibitor project, cell-based, luminescence, uHTS; Jurkat, PMA/ionomycin-induced NF-kB luciferase reporter; inhibition, % at 4 µM; actives 0.53% (n = 330,000); AID 435003, 2010; in the data active = inhibition above about 50%
Mdm2-MdmX inh – inhibitors of human Mdm2-MdmX association, primary screen, cell-based, luminescence, split luciferase, SaOS-2, uHTS. Protein Mdm4 (Homo sapiens) + E3 ubiquitin-protein ligase Mdm2 (Homo sapiens), …. SaOS-2 split-luciferase Mdm2/MdmX complementation. inhibition, % at 8 µM. actives 3% (n = 330,000). AID 485346, 2010;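 active = inhibition of at least 50% at 8 µM in the primary screen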
A1 inh – caspase 3/7 activation in MEF A1-2A-BIM cells, primary screen, A1 inhibitor project, cell-based, luminescence, HTS; Caspase-Glo 3/7 luminescence, 3 h; percent of clofoctol response, vehicle zero; caspase activation, % (concentration not given with the values); actives 0.066% (n = 330,000); AID 2462, 2010;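 active = over half of replicate activation scores above 10%, or exactly half above 10 with the replicate mean above 10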
Beta apoptosis – inhibitors of cytokine-induced beta cell apoptosis, primary screen, luminescence | INS-1E cytokine-induced death, ATP luminescence, 48 h; percent of positive-control rescue, neutral wells zero | protection from apoptosis, % (test concentration not listed) | actives 0.8% (n = 300,000);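 active = Every replicate reaches about 75%, or at least half do and their mean reaches it too, limit read from the data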;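 note: 0% = cytokine-treated negative control wells and 100% = positive control rescue; higher means more ATP so stronger rescue from cytokine killing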
NTR1 agonist – agonists of human NTR1, primary screen, imaging, U2OS cells, beta-arrestin-GFP, high content | Neurotensin receptor type 1 (Homo sapiens), P30989 | NTR1-U2OS beta-arrestin-GFP spot imaging, agonist mode | activation, % at 20 µM | actives 0.17% (n = 330,000) | AID 493036, 2011;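 active = activation at or above 40% of the spot to cytoplasm intensity ratio, with at least 20 cells analyzed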;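 note: 0% = DMSO without peptide and 100% = 100 nM NTR1 peptide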
Target sequence (P30989 whole entry, looked up): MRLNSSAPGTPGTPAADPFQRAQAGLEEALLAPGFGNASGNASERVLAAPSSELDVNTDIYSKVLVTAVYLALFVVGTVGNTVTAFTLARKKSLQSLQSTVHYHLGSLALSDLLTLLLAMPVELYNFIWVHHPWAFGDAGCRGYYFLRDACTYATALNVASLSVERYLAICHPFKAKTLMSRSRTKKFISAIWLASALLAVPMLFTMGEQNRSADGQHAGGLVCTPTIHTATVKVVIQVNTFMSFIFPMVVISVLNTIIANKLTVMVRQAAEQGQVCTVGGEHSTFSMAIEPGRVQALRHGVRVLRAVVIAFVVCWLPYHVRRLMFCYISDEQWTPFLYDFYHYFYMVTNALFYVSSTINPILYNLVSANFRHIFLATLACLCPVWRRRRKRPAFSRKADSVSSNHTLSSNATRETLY
697 NFkB inh – inhibitors of PMA/ionomycin-induced NF-kB reporter, 697 cells, primary screen, B-cell NF-kB inhibitor project, cell-based, luminescence, uHTS; 697 B-cell NF-kB luciferase reporter, 16 h; inhibition, % at 4 µM; actives 0.33% (n = 330,000); in the data active = inhibition above about 35%
Mdm2 MdmX conf – Mdm2-MdmX complex disruptors, retested hits, confirmation, luminescence, single concentration; shares compounds with Mdm2-MdmX inh; Mdm2-MdmX binding, luminescent assay; inhibition, % at 8 µM; actives 55% (n = 10,000); AID 489028, 2010; in the data active = inhibition above about 40%
FLuc counter – full-length luciferase signal inhibition, confirmation, counter-screen for Mdm2/MdmX interaction inhibitor project, cell-based, single concentration, SaOS-2 | shares compounds with Mdm2-MdmX inh | SaOS-2 full-length luciferase counterscreen, luminescence | inhibition, % at 8 µM | actives 77% (n = 6,200) | AID 504607, 2011;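 active = mean inhibition at 8 µM reaching about 37%, which flags the compound as non-specific, limit read from the data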;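 note: p53-null SaOS-2 cells with luciferase driven by a doxycycline-inducible promoter; compound on cells about two nights before reading with doxycycline added after day one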
The depositor's hits bear a star; x = no result given. Hits are enriched below; roughly 3.8% of the tested compounds scored in any of these assays.

SMILES | Jurkat NFkB inh | Mdm2-MdmX inh | A1 inh | Beta apoptosis | NTR1 agonist | 697 NFkB inh | Mdm2 MdmX conf | FLuc counter
CCOc1ccccc1-n1c(SC(C)C(=O)NCC2CCCO2)nc2ccccc2c1=O (centres undefined) | 4 | 7 | 0 | -2 | 2 | 22 | x | x
Cc1ccccc1-n1c(SCC(=O)N/N=C/c2c(C)nn(-c3ccccc3)c2C)nc2ccccc2c1=O | -9 | 48 | 0 | 18 | 1 | -20 | x | x
CC[C@@]1(C(=O)OC)N[C@H](CN(C)C(=O)c2ccc(F)cc2)[C@@H]2C(=O)N(Cc3ccccc3)C(=O)[C@@H]21 | 2 | 24 | 0 | 3 | -3 | 4 | x | x
O=C(NCCN1CCN(S(=O)(=O)c2ccc([N+](=O)[O-])cc2)CC1)C(=O)Nc1ccccc1 | -13 | 71* | 1 | 2 | 1 | 10 | 15 | x
NC1=NC[C@H](Cc2ccccc2)N1CCCCC1CCCCC1 | 3 | 78* | 0 | 112* | 12 | -42 | 30 | x
O=C(CN1C(=O)/C(=C/c2cccc(Br)c2)SC1=S)N1CCCC1 | 4 | 62* | 1 | -21 | 4 | 3 | 76* | 63*
CCC(Sc1nc2ncccc2[nH]1)C(=O)N1CCOCC1 (centres undefined) | -2 | -3 | 1 | -2 | 0 | 19 | x | x
CC1C(c2ccccc2)N(C)C(c2ccccc2)C(C)C1(O)C#Cc1ccccc1 (centres undefined) | 19 | 71* | 0 | 10 | 2 | 7 | 25 | x
NC(=O)Nc1cccc2ccccc12 | -1 | 17 | 0 | -5 | 2 | -23 | x | x
Cc1nc(N2CCN(c3ccccn3)CC2)c2c(C)c(C(=O)N3CCN(c4cccc(Cl)c4)CC3)sc2n1 | 3 | 25 | 0 | 2 | 2 | -43 | x | x
CC(C)CC(=O)N1CCN(C(=O)c2ccc(-c3ccccc3)cc2)CC1 | 15 | 9 | 0 | 2 | 0 | -4 | x | x
O=C(Nc1nc2cc(Cl)ccc2s1)C1CCCN(S(=O)(=O)c2cccc3cccnc23)C1 (centres undefined) | -1 | 58* | -1 | -7 | -5 | -25 | 7 | x
COC(=O)c1c(-c2cccnc2)csc1NC(=O)c1ccc2c(c1)OCO2 | -130 | -9 | 0 | 39 | 0 | -175 | x | x
Cc1cc2cc(C#N)c(SCC(=O)Nc3nonc3C)nc2cc1C | -37 | 69* | -1 | 1 | 0 | -5 | 29 | x
COc1ccc(CCN2C(=O)CSC2c2ccc(F)cc2)cc1 (centres undefined) | -15 | 5 | 1 | -7 | 4 | -10 | x | x
CC(=O)Nc1ccc(-c2cc(-c3ccc(NC(C)=O)cc3)nc(-c3ccccc3)n2)cc1 | -16 | 58* | 0 | -1 | 1 | -36 | 34 | x
c1cc2c(cc1C1CCCCC1)c1c3n2CCN=C3CCC1 | 1 | 53* | 1 | 37 | 7 | -31 | 23 | x
CN1/C(=C/C(=S)NC(=O)C2CCC2)C(C)(C)c2ccccc21 | 15 | 18 | 1 | 59 | -2 | 3 | x | x
C/C(=N\NC(=O)C1CCCN(S(=O)(=O)c2ccccc2)C1)c1ccccn1 (centres undefined) | 32 | 70* | 0 | 61 | 0 | -10 | 59* | 35
CCN(CC)CCCN(C(=O)c1cccc(C)c1)c1nc(-c2ccc(OC)cc2)cs1 | -8 | 56* | 1 | x | 4 | -28 | 34 | 84*
